Test results taken from the supplement of paper PMC4894684.
Structures can show the parent of a compound that is named as a salt. ± gives the standard deviation of the averaged measurements.

tested on: Toxoplasma gondii RH (in HFF); assay: parasite growth relative to the screen mean (all compounds = 100%); higher = less inhibition of parasite growth; settings: 5 µM; 72 h; oxygen 21 %
Procedure, shortened: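 Growth values are relative to the mean of the whole screen and averaged over duplicate screens, with all compounds together set to 100%. Parasites (RH β-Gal–GFP Toxoplasma, MOI 1:5) were added within 2 h of pinning compounds at 5 µM final onto confluent human foreskin fibroblasts and grown 72 h at 21% O2. Parasite number came from CPRG β-Gal readings against in-plate standard curves.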

`CCOC(=O)c1cnc2c(cnn2CC)c1NN=C(C)C` [Etazolate hydrochloride] and `Cc1ccc(OCC(O)C(C)NC(C)C)c2c1CCC2` (centres undefined) [ICI-118,551 hydrochloride] are within error of each other in parasite growth: 127 ± 21% for the first, 92.9 ± 14% for the second.

Going from `CC(C)(CO)Cc1cc(C(C)(C)C)c(O)c(C(C)(C)C)c1` to `Cc1sc(N)c(C(=O)c2cccc(C(F)(F)F)c2)c1C`, the parasite growth falls from 192 ± 11% to 141 ± 7.3%.

Going from `Oc1ccc(Nc2nc(-c3ccc(Cl)cc3)cs2)cc1` to `O=C(O)Cn1c(C(=O)Nc2nc(-c3ccccc3Cl)cs2)cc2ccccc21`, the parasite growth rises from 26.9 ± 8% to 133 ± 2.8%.

First: Cc1ccccc1C(=O)c1ccc(Nc2ccc(Br)cc2N)cc1Cl
Second: C[C@@H](CN1CCC(n2c(=O)[nH]c3cc(Cl)ccc32)CC1)NC(=O)c1ccc2ccccc2c1
The parasite growth of the first is higher: 172 ± 48% for the first, 5.93 ± 2.3% for the second.

`O=C(O)/C=C/c1ccc(Cn2ccnc2)cc1` [Ozagrel hydrochloride] and `Oc1ccc(/C=C/c2cc(O)cc(O)c2)cc1` [Resveratrol] are within error of each other in parasite growth: 119 ± 3.2% for the first, 112 ± 56% for the second.

Compared with `CC(=O)N[C@@H](CC(=O)N[C@@H](CCC(=O)O)C(=O)O)C(=O)O` [Spaglumic acid], `CCCC[C@@H](C=O)NC(=O)[C@H](CC(C)C)NC(=O)OCc1ccccc1` [Calpeptin] is lower in parasite growth: 131 ± 6.6% for the first, 19.9 ± 4.8% for the second.

`CC1(C)Oc2ccc(C#N)cc2[C@@H](N2CCCC2=O)[C@@H]1O` [Levcromakalim] and `Cc1c(C(=O)N(C)C2CCCCC2)sc2nc3ccc(N)cc3n12` are within error of each other in parasite growth: 158 ± 31% for the first, 185 ± 31% for the second.

Compared with `CN(C)CCCN1c2ccccc2CCc2ccc(Cl)cc21` [Clomipramine hydrochloride], `CSc1ccc2c(c1)C(N1CCN(C)CC1)Cc1ccccc1S2` (centres undefined) [Methiothepin maleate] is lower in parasite growth: 38.4 ± 2.9% for the first, < 0% for the second.

Compared with `Nc1ncnc2c1ncn2C1CCCO1` (centres undefined), `OC[C@H]1O[C@@H](n2cnc3c(N[C@H]4CCC[C@@H]4O)ncnc32)[C@H](O)[C@@H]1O` is higher in parasite growth: 70.4 ± 16% for the first, 140 ± 10% for the second.

`O=C(O)c1ccc2cc(-c3ccc(O)c(C45CC6CC(CC(C6)C4)C5)c3)ccc2c1` and `O=C(O)c1ccc(C=C2SC(=S)N(c3cccc(C(F)(F)F)c3)C2=O)cc1` are within error of each other in parasite growth: 181 ± 36% for the first, 109 ± 36% for the second.

`C=C[C@@]1(C)CC(=O)[C@]2(O)[C@@]3(C)[C@@H](O)CCC(C)(C)[C@@H]3[C@H](O)[C@H](OC(C)=O)[C@@]2(C)O1` [Forskolin] and `O=C(O)CCC/C=C\CC1C(O)CC(O)C1/C=C/C(O)COc1cccc(Cl)c1` (racemic) [(±)-Cloprostenol sodium salt] are within error of each other in parasite growth: 116 ± 2.3% for the first, 121 ± 15% for the second.

Going from `O=c1cc(N2CCNCC2)oc2c(-c3ccccc3)cccc12` to `O=C(c1ccc(F)cc1)C1CCN(CCCCc2ccccc2)CC1` [4-(4-Fluorobenzoyl)-1-(4-phenylbutyl)-piperidine oxalate], the parasite growth falls from 150 ± 30% to 110 ± 7.6%.

`NCCc1c[nH]cn1` [Histamine dihydrochloride] and `c1ccc(COCCCc2c[nH]cn2)cc1` [Proxyfan Oxalate] are within error of each other in parasite growth: 80.2 ± 36% for the first, 112 ± 18% for the second.

`CCN(CC)CCCCC1CCN(CC(=O)N2c3ccccc3C(=O)Nc3cccnc32)CC1` and `O=C1c2ccccc2S(=O)(=O)N1CCCCN1CCN(c2ncccn2)CC1` [Ipsapirone] are within error of each other in parasite growth: 141 ± 17% for the first, 160 ± 46% for the second.

First: O=c1[nH]nc(Sc2ncc([N+](=O)[O-])s2)n1-c1ccc2c(c1)OCCO2
Second: O=C1N(c2ccccc2)c2ccccc2C1(Cc1ccncc1)Cc1ccncc1 [Linopirdine dihydrochloride]
The parasite growth of the first is higher: 130 ± 46% for the first, 56.5 ± 15% for the second.

`CC(C)(C)NC[C@H](O)COc1nsnc1N1CCOCC1` [(S)-Timolol maleate] and `N#Cc1ccccc1OCC(O)CNCCNC(=O)Nc1ccccc1` (centres undefined) are within error of each other in parasite growth: 119 ± 1.7% for the first, 137 ± 18% for the second.

`N=C(N)c1ccc(N2CCN(C3CCN(CC(=O)O)CC3)CC2)cc1` and `COc1ccc(Cl)cc1C(=O)NCCc1ccc(S(=O)(=O)NC(=O)NC2CCCCC2)cc1` [Glibenclamide] are within error of each other in parasite growth: 128 ± 33% for the first, 96.4 ± 24% for the second.

Going from `NCCNC(=O)c1ccc(Cl)cn1` [Lazabemide hydrochloride] to `O=C(O)CCCc1ccccc1` [sodium 4-Phenylbutyrate], the parasite growth falls from 109 ± 28% to 64.6 ± 3.4%.

`N#C/C(=C\c1ccc(O)c(O)c1)C(=O)Nc1ccccc1` and `Cc1nc2c(OCc3ccccc3)cccn2c1CC#N` are within error of each other in parasite growth: 141 ± 23% for the first, 153 ± 7.3% for the second.

`CCCCCCCC/C=C\CCCCCCCC(=O)NCc1ccc(O)c(OC)c1` [Olvanil] gave a parasite growth of 155 ± 38%.
